Source: PubChem (Buhrlage Lab, Dana-Farber Cancer Institute and Novartis Institutes for BioMedical Research (Cambridge, Mass))
USP17 inh: human USP17-like deubiquitinase inhibition; A8MUK1; purified USP17, Ub-rhodamine cleavage fluorescence, 3 h; inhibition, % at 50 µM; hit rate 6.5% among 47,000
USP8 inh: inhibitors of human USP8 deubiquitinase; P40818; purified USP8, Ub-rhodamine cleavage fluorescence, 30 min; inhibition, % at 20 µM; hit rate 4.2% among 47,000; AID 1645853
USP28 block: inhibitors of human USP28 deubiquitinase | Q96RU2 | hit rate 3% among 47,000 | purified USP28, Ub-rhodamine cleavage fluorescence, 30 min | inhibition, % at 25 µM | AID 1645857
USP30 inh: inhibitors of human USP30 deubiquitinase; AID 1645860; inhibition, % at 25 µM; hit rate 5.3% among 47,000; purified USP30, Ub-rhodamine cleavage fluorescence
Hits are given with their value. Compounds with a hit are over-represented: about 13% of the library has one in this group of screens. No stated cut-off is given here; in the data, active means inhibition above about 30%; inactive means the rest.

How did Cc1cc2c3c([nH]c2cc1S(=O)(=O)N(C)C1CCCCC1)CCCC3=O do in these assays?
USP17 inh: 48.9; USP8 inh: inactive; USP28 block: inactive; USP30 inh: inactive

What do the screens show for `O=C(Nc1ccc(-n2cccc2)cc1)c1cccc([N+](=O)[O-])c1`?
USP17 inh: inactive; USP8 inh: 31; USP28 block: inactive; USP30 inh: 37

What do the screens show for `COc1ccc(CC(NC(C)=O)C(=O)NC2CCN(c3c(Cc4ccccc4)c(C)nc4ncnn34)CC2)c(OC)c1` (stereo unspecified)?
USP17 inh: inactive; USP8 inh: inactive; USP28 block: inactive; USP30 inh: inactive

How did CC1c2[nH]c3ccccc3c2C[C@@H]2C(=O)N(CC(O)c3ccccc3)CC(=O)N12 (stereo partly specified) do in these assays?
USP17 inh: inactive; USP8 inh: inactive; USP28 block: inactive; USP30 inh: inactive

How did CC(C)Cc1nc2sc3c(SCC(=O)NC4(c5ccccc5)CCCC4)ncnc3c2c2c1CCC2 do in these assays?
USP17 inh: 42.2; USP8 inh: inactive; USP28 block: inactive; USP30 inh: inactive

Results for O=C(CC1CCN(C(=O)Nc2ccccc2)CC1)N1CCOCC1 ?
USP17 inh: inactive; USP8 inh: inactive; USP28 block: inactive; USP30 inh: inactive

What do the screens show for `Cc1c(CC(=O)NCC(C)C)c(=O)oc2cc3c(cc12)CCC1(CCCCC1)O3`?
USP17 inh: 36; USP8 inh: inactive; USP28 block: inactive; USP30 inh: inactive

What do the screens show for `O=C(CCc1ccc(S(=O)(=O)N2CCOCC2)cc1)Nc1ccc2c(c1)OCCO2`?
USP17 inh: inactive; USP8 inh: inactive; USP28 block: 61.3; USP30 inh: inactive

How did c1ccc2c(-c3nc(C4CC4)no3)nnc(NC3CCCC3)c2c1 do in these assays?
USP17 inh: inactive; USP8 inh: inactive; USP28 block: 36; USP30 inh: 39

Results for COC(C)(C)C(=O)N1CCCC1c1ncc(Cc2ccc(F)cc2)o1 (stereo unspecified) ?
USP17 inh: inactive; USP8 inh: inactive; USP28 block: inactive; USP30 inh: inactive

Results for COc1ccccc1CCC(=O)N1CC[C@H]2[C@H]1CCCCC(=O)N2Cc1ccccc1F ?
USP17 inh: inactive; USP8 inh: inactive; USP28 block: inactive; USP30 inh: inactive

How did COCCn1ccc2nc(C)c(C(=O)Nc3ccc4c(c3)OCO4)cc2c1=O do in these assays?
USP17 inh: inactive; USP8 inh: 75; USP28 block: inactive; USP30 inh: inactive

How did COc1ccc(-c2nnc(SCc3ccc(C#N)cc3)o2)cc1 do in these assays?
USP17 inh: inactive; USP8 inh: inactive; USP28 block: inactive; USP30 inh: 46.3

How did N#Cc1ccc(COc2ncnc3scc(-c4ccccc4)c23)cc1 do in these assays?
USP17 inh: inactive; USP8 inh: inactive; USP28 block: 35; USP30 inh: inactive

Results for CCC(C)[C@H](NC(=O)N1CCn2c1nc1ccccc12)C(=O)NCCc1ccccc1 (stereo partly specified) ?
USP17 inh: 35; USP8 inh: inactive; USP28 block: inactive; USP30 inh: 30

What do the screens show for `CCC(C)n1c(-c2ccccc2F)nc2nc3ccccc3nc21` (stereo unspecified)?
USP17 inh: inactive; USP8 inh: inactive; USP28 block: 36.8; USP30 inh: 35.4

What do the screens show for `Cc1ccc(C(=O)NCC(=O)Nc2nc3ccccc3[nH]2)c(C)c1`?
USP17 inh: 57; USP8 inh: inactive; USP28 block: inactive; USP30 inh: inactive

Results for CN(C(=O)CSc1nnc(-c2ccncc2)o1)c1ccc(F)cc1 ?
USP17 inh: inactive; USP8 inh: inactive; USP28 block: inactive; USP30 inh: inactive

What do the screens show for `C[C@H](NC(=O)Cc1ccccc1F)c1nc2cc(-c3ccc(F)cc3)ncn2n1`?
USP17 inh: inactive; USP8 inh: inactive; USP28 block: inactive; USP30 inh: 35

What do the screens show for `Cc1ccc(NCc2cc3c(C(C)(C)C)nn(-c4ccc(Cl)cc4)c3[nH]c2=O)cc1`?
USP17 inh: 62; USP8 inh: 84; USP28 block: inactive; USP30 inh: inactive

Results for C=C1Nc2ccccc2C(=O)N1c1cccc(NC(=O)c2ccc(Cl)cc2)c1 ?
USP17 inh: inactive; USP8 inh: inactive; USP28 block: inactive; USP30 inh: inactive

Results for O=C(Nc1cccnc1)C1c2ccccc2C(=O)N(C2CCCC2)C12CCCCC2 (stereo unspecified) ?
USP17 inh: inactive; USP8 inh: 36; USP28 block: inactive; USP30 inh: inactive

How did COc1cccc(NC(=O)[C@H](C)NC(=O)c2cc3c(OC)c(OC)ccc3[nH]2)c1 do in these assays?
USP17 inh: 47; USP8 inh: 81; USP28 block: inactive; USP30 inh: inactive

Results for CCc1ncc(CN2CCC3(CC2)CN(S(C)(=O)=O)Cc2ccccc2O3)cn1 ?
USP17 inh: inactive; USP8 inh: inactive; USP28 block: inactive; USP30 inh: inactive

How did Cc1cc(N2CCN(c3ccc([N+](=O)[O-])cc3)CC2)nc2cc3c(cc12)CCC3 do in these assays?
USP17 inh: 30.3; USP8 inh: inactive; USP28 block: inactive; USP30 inh: inactive

How did O=S(=O)(c1ccc(F)cc1)N1CCC(O)(CN2CCOCC2)C1 (stereo unspecified) do in these assays?
USP17 inh: inactive; USP8 inh: inactive; USP28 block: inactive; USP30 inh: inactive

What do the screens show for `COc1ccc(N2CCN(C(=O)CN3C(=O)[C@H]4CCCN4c4ncccc43)CC2)cc1`?
USP17 inh: 34; USP8 inh: inactive; USP28 block: inactive; USP30 inh: inactive

Results for CCOc1ccc(Nc2nc3ccccc3nc2Nc2cc(C)nn2-c2ccc([N+](=O)[O-])cc2)cc1 ?
USP17 inh: 42; USP8 inh: inactive; USP28 block: inactive; USP30 inh: inactive

Results for COCCCNc1nc2c(-c3ccc(Cl)cc3)nnn2c2ccccc12 ?
USP17 inh: inactive; USP8 inh: inactive; USP28 block: inactive; USP30 inh: inactive

Results for Cc1c(Cl)cccc1NS(=O)(=O)c1ccc(N2CCCCS2(=O)=O)cc1 ?
USP17 inh: inactive; USP8 inh: inactive; USP28 block: inactive; USP30 inh: 40

How did Cc1nc(SCC(=O)c2ccc(F)cc2)c2oc3ccccc3c2n1 do in these assays?
USP17 inh: inactive; USP8 inh: inactive; USP28 block: inactive; USP30 inh: inactive

How did Cc1nc(SCc2ccc(Cl)cc2Cl)c2oc3ccccc3c2n1 do in these assays?
USP17 inh: inactive; USP8 inh: inactive; USP28 block: inactive; USP30 inh: inactive

What do the screens show for `COc1ccc2c(c1)c(=O)c(S(=O)(=O)c1ccc(F)cc1)cn2Cc1cccc(F)c1`?
USP17 inh: inactive; USP8 inh: inactive; USP28 block: inactive; USP30 inh: inactive

Results for Cc1ccc(Nc2cc(C)nc3nc(-c4ccco4)nn23)c(C)c1 ?
USP17 inh: inactive; USP8 inh: inactive; USP28 block: inactive; USP30 inh: inactive

What do the screens show for `Cc1ccccc1S(=O)(=O)N=C(Nc1ccccn1)c1ccccc1`?
USP17 inh: inactive; USP8 inh: inactive; USP28 block: inactive; USP30 inh: inactive

How did COc1ccc(N2C(=O)c3cc4ccccc4n3CC2(C)C(=O)NC2CCCC2)cc1 (stereo unspecified) do in these assays?
USP17 inh: inactive; USP8 inh: 31; USP28 block: inactive; USP30 inh: inactive

What do the screens show for `Cc1ccc(CSc2nc3c(c(N(C)C)n2)CCCC3)cc1`?
USP17 inh: inactive; USP8 inh: inactive; USP28 block: 47; USP30 inh: 33
